Data reported in PubChem BioAssay (NCATS).
“And” between values parts separate entries of the source, which are not always exact repeats. Equal entries are not always repeated. Results filed as inconclusive are left out. The source made the active and inactive calls. Unless noted, calls follow the shape of the dose curve; as a rule, active = well fitted curve in the direction sought with a large enough effect; inconclusive = small, poorly fitted or top-dose-only effect, or another doubt; inactive = no such curve, though single readings can be large; an effect the other way counts as inactive or inconclusive.

Legend:
[1] = qHTS profiling of the MIPE4 collection as inhibitors of Plasmodium falciparum (3D7) proliferation (AID 743344; call rule not given here;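 also: scaled between DMSO vehicle wells and 0.29 µM artemisinin as full inhibition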); conditions: P. falciparum 3D7 in erythrocytes, SYBR Green DNA fluorescence, 72 h; at 28.5 µM unless noted
Procedure, shortened: (§1)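 Parasite DNA was quantified by SYBR Green I fluorescence (ex 485, em 535 nm) after overnight lysis in saponin/Triton buffer at room temperature. Cultures at 0.3% parasitemia and 2.5% hematocrit were first exposed to compound for 72 h at 37 C; signals were normalised to artemisinin (0.29 uM) and vehicle wells.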

[2] = qHTS profiling of the MIPE4 collection as inhibitors of Plasmodium falciparum (DD2) proliferation (AID 743345; call rule not given here); conditions: P. falciparum Dd2 in erythrocytes, SYBR Green DNA, 72 h; at 28.5 µM unless noted
Procedure, shortened: as §1

[3] = qHTS profiling of the MIPE4 collection as inhibitors of Plasmodium falciparum (DD2) proliferation (Rep 2) (AID 743346; call rule not given here); conditions: P. falciparum Dd2 in erythrocytes, SYBR Green DNA, 72 h; at 28.5 µM unless noted
Procedure, shortened: as §1

[4] = qHTS profiling of the MIPE4 collection as inhibitors of Plasmodium falciparum (HB3) proliferation (AID 743347; call rule not given here;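 also: plate controls were DMSO vehicle wells for no effect and artemisinin wells for full effect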); conditions: P. falciparum HB3 in erythrocytes, SYBR Green DNA, 72 h; at 28.5 µM unless noted
Procedure, shortened: as §1

[5] = qHTS assay for measurement of the activity of small molecule inhibitors on Zika virus induced Caspase-3 activity in human iPSC derived neural progenitor cells (hNPCs) (AID 1224857); also: % of control where 0% means no effect; nearly all actives have a fitted effect of over 65% in size
Procedure, shortened: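 Caspase-3/7 induction by a 6-hour ZIKV infection was quantified with a luminescent Caspase-Glo 3/7 reagent incubated 30 minutes at room temperature. Compounds were preincubated with hNPCs for 1 hour; inhibition was calculated against uninfected and infected control wells.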

[6] = qHTS assay for measurement of the activity of small molecule inhibitors on Zika virus induced Caspase-3 activity in human astrocytoma cells (AID 1224859);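 also: plate controls were ZIKV-infected untreated cells for no effect and uninfected cells for full effect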
Procedure, shortened: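 In SNB-19 cells plated at 250 cells/well and grown 16-20 h, compounds were applied 1 h before ZIKV (2 FFU/cell). Six hours later caspase-3/7 luminescence was recorded.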

[7] = qHTS Screen of the MIPE 4.0 Collection Against Ewings Sarcoma (EW8) (AID 1259255); also: nearly all actives have a fitted effect of over 35% in size; also: potency is read from the fitted curve at half-maximal effect;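 as to viability: 100% = DMSO-treated cells and 0% = medium-only wells without cells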
Procedure, shortened: (§2)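 Viability screen: 48 h incubation at 37C, 95% humidity, 5% CO2 with serially titrated compound, followed by CellTiter-Glo readout.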

[8] = P-glycoprotein substrates identified in KB-8-5-11 adenocarcinoma cell line, qHTS therapeutic library screen (AID 1346987); also: nearly all actives have a fitted effect of over 65% in size; also: potency is read from the fitted curve at half-maximal effect
Procedure, shortened: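 Human cervical adenocarcinoma KB-8-5-11 cells, selected in colchicine to over-express P-gp and assayed without it, were exposed for 72 h to titrated compounds. An ATP-based luminescent viability signal gave AC50.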

[9] = High-throughput drug toxicity screening in the BPDCN cell line Cal-1 (AID 1224825; call rule not given here); conditions: Cal-1 BPDCN cell viability, qHTS; at 45.8 µM (top of the series) unless noted
Procedure, shortened: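 CellTiter-Glo luminescence after 48 h compound exposure; percent activity scaled with DMSO as 100% and bortezomib (9.2 uM final) as 0%. Cal-1 cells seeded at 500/well in RPMI, 10% FBS, no phenol red.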

[10] = Identifying Small Molecule Inhibitors of Pancreatic Cancer Stem Cells (SN12C, Adherent) (AID 1259358);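 also: cell survival measured after 48 h of compound exposure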
Procedure, shortened: (§3)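 Monolayer and spheroid cultures are compared. Spheroids form over 14 days in stem cell medium on hydrogel-coated low-attachment plates, then are exposed to compound for 48 h before CellTiter-Glo luminescence.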

[11] = Identifying Small Molecule Inhibitors of Pancreatic Cancer Stem Cells (Panc1, Spheroid) (AID 1259359); conditions: Panc1 spheroid cancer stem cell viability;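 also: potency is read from the fitted curve at half-maximal effect; compound exposure lasted 48 h before reading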
Procedure, shortened: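 Luminescent ATP readout (CellTiter-Glo) quantifies surviving cells after a 48 h drug incubation. Normalization uses DMSO wells as no inhibition and media-only wells as full inhibition; bortezomib served as positive control.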

[12] = Identifying Small Molecule Inhibitors of Pancreatic Cancer Stem Cells (A278, Adherent) (AID 1259361);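 also: viability read after 48 h compound exposure; 100% = DMSO-treated cells and 0% = cell-free media-only wells; nearly all actives have a fitted effect of over 35% in size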
Procedure, shortened: as §3

[13] = Identifying Small Molecule Inhibitors of Pancreatic Cancer Stem Cells (Panc1, Adherent) (AID 1259362); conditions: Potency: viability;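 also: compound exposure lasted 48 h before the viability read; plate controls were DMSO-treated cells for no effect and cell-free media wells for full effect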
Procedure, shortened: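 Viability is scored by CellTiter-Glo luminescence 48 h after dosing, expressed as percent activity against vehicle and no-cell references. Spheroid formats rely on cells cultured 14 days in stem cell media beforehand.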

[14] = P-glycoprotein substrates identified in KB-3-1 adenocarcinoma cell line, qHTS therapeutic library screen (AID 1346986); also: nearly all actives have a fitted effect of over 60% in size
Procedure, shortened: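 Viability by CellTiter-Glo after 72 h compound exposure at 37 degree C, 5% CO2. Cytotoxic call: curve class -1.1 to -2.4, maximum response >50%, AC50 < 10 uM, compared across KB-3-1 and P-gp-overexpressing KB-8-5-11.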

[15] = qHTS Screen of the MIPE 4.0 Collection Against Ewings Sarcoma (TC32) (AID 1259256); also: nearly all actives have a fitted effect of over 45% in size; also: potency is read from the fitted curve at half-maximal effect
Procedure, shortened: as §2

[16] = qHTS Screen of the MIPE 4.0 Collection Against Ewings Sarcoma (RDES) (AID 1259252); also: nearly all actives have a fitted effect of over 35% in size; also: potency is read from the fitted curve at half-maximal effect
Procedure, shortened: as §2

[17] = qHTS Screen of the MIPE 4.0 Collection Against Ewings Sarcoma (TC71) (AID 1259253); also: nearly all actives have a fitted effect of over 40% in size; also: potency is read from the fitted curve at half-maximal effect
Procedure, shortened: as §2

[18] = qHTS assay to identify small molecule inhibitors of chordoma cells - UCH-1 (AID 1259355); also: nearly all actives have a fitted effect of over 55% in size; also: potency is read from the fitted curve at half-maximal effect
Procedure, shortened: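 Screening used approved and investigational drugs in 15-point titration against 800 seeded cells per well. A fixed combination of auranofin with camptothecin, doxorubicin, rubitecan and topotecan followed compound addition, and growth was scored by CellTiter-Glo after 48hr.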

[19] = qHTS assay to identify small molecule inhibitors of chordoma cells - UCH-2 (AID 1259356); also: % is scaled to controls: 0 for no effect and ±100 for the full control effect

Structure (SMILES): NS(=O)(=O)c1ccc(NC2=CC(=O)c3ccccc3C2=O)cc1
- parasite growth, % of DMSO control [1]: 6.05%
- parasite growth remaining, % of DMSO control (lower = more inhibition) [2]: 9.74%
- parasite growth, % of control (lower = inhibition) [3]: 8.91%
- growth, % of control [4]: 3.54%
- Potency [5]: inactive
- Potency [6]: inactive
- Potency [7]: 1.87 µM (active)
- Potency [8]: inactive

Structure (SMILES): CC(C)(C(=O)NCC(F)(F)C(F)(F)F)C(=O)N[C@@H]1C(=O)Nc2ccccc2-c2ccccc21
- parasite growth, % of DMSO control [1]: 8.18%
- parasite growth remaining, % of DMSO control (lower = more inhibition) [2]: 9.25%
- parasite growth, % of control (lower = inhibition) [3]: 11.3%
- growth, % of control [4]: 10.3%
- viability (% of control) [9]: 5.17%
- Potency [5]: inactive
- Potency [6]: inactive
- Potency [10]: inactive
- Potency [11]: 0.0015 µM (active)
- IC50 (viability decrease) [12]: inactive
- Potency [13]: inactive
- Potency [14]: inactive
- Potency [8]: inactive

Structure (SMILES): CC(C)(C)NC(=O)Nc1cccc(Nc2ncc(F)c(NC(C)(C)CO)n2)c1
- parasite growth, % of DMSO control [1]: 5.44%
- parasite growth remaining, % of DMSO control (lower = more inhibition) [2]: 7.22%
- parasite growth, % of control (lower = inhibition) [3]: 7.73%
- growth, % of control [4]: 3.88%
- viability (% of control) [9]: 45.1%
- Potency [5]: inactive
- Potency [6]: inactive
- Potency [15]: 2.35 µM (active)

Structure (SMILES): CN(C)Cc1cccc(N=C(c2ccccc2)c2c(O)[nH]c3cc(C(=O)N(C)C)ccc23)c1
- parasite growth, % of DMSO control [1]: 16.4%
- parasite growth remaining, % of DMSO control (lower = more inhibition) [2]: 30.5%
- parasite growth, % of control (lower = inhibition) [3]: 12.9%
- growth, % of control [4]: 36.3%
- viability (% of control) [9]: 6.94%
- Potency [5]: inactive
- Potency [6]: inactive

Structure (SMILES): CC(C)OC(=O)CCCC=CC[C@@H]1[C@H](C=C[C@@H](O)COc2cccc(C(F)(F)F)c2)[C@H](O)C[C@@H]1O
- parasite growth, % of DMSO control [1]: 23.8%
- parasite growth remaining, % of DMSO control (lower = more inhibition) [2]: 76.3%
- parasite growth, % of control (lower = inhibition) [3]: 33.1%
- growth, % of control [4]: 15.8%
- viability (% of control) [9]: 63.7%
- Potency [6]: inactive
- Potency [16]: inactive
- Potency [17]: 16.6 µM (active)
- Potency [15]: inactive

Structure (SMILES): O=C(O)CCC(C(=O)O)N1C(=O)c2ccccc2C1=O (stereo unspecified)
- Potency [5]: inactive

Structure (SMILES): CC[C@]1(O)C[C@@H]2CN(CCc3c([nH]c4ccccc34)[C@@](C(=O)OC)(c3cc4c(cc3OC)N(C)[C@H]3[C@@](O)(C(=O)OC)[C@H](OC(C)=O)[C@]5(CC)C=CCN6CC[C@]43[C@@H]65)C2)C1
- Potency [5]: inactive
- Potency [6]: inactive
- Potency [18]: 5.62 µM (active)
- outcome [19]: inactive
- Potency [8]: 5.8 µM (active) and 5.17 µM (active) and 1.16 µM (active)

Structure (SMILES): COc1ccc(C2Sc3ccccc3N(CCN(C)C)C(=O)C2OC(C)=O)cc1 (stereo unspecified)
- parasite growth, % of DMSO control [1]: 68.8% and 96.6%
- parasite growth, % of control (lower = inhibition) [3]: 33.4% and 89.9%
- growth, % of control [4]: 60.2% and 101%
- Potency [6]: inactive
- Potency [16]: 18.7 µM (active)
- Potency [17]: inactive
- Potency [7]: inactive
- Potency [15]: inactive
- Potency [8]: inactive

Structure (SMILES): CC(C)(C)Cn1c(N)nc2ccc(-c3[nH]c(C(C)(C)C)nc3-c3ccc(F)cc3)nc21
- parasite growth, % of DMSO control [1]: 11%
- parasite growth remaining, % of DMSO control (lower = more inhibition) [2]: 9.48%
- parasite growth, % of control (lower = inhibition) [3]: 16%
- growth, % of control [4]: 4.94%
- Potency [6]: inactive
- Potency [15]: 13.2 µM (active)
- Potency [8]: 20.9 µM (active) and 23.1 µM (active)

Structure (SMILES): CCN(CC)C(=O)c1ccc(O)c(OC)c1
- Potency [5]: inactive
- Potency [6]: inactive
- Potency [18]: inactive
- outcome [19]: inactive
- Potency [8]: inactive

Structure (SMILES): CC(C)(C)c1ccc(C(O)CCCN2CCC(C(O)(c3ccccc3)c3ccccc3)CC2)cc1 (stereo unspecified)
- Potency [5]: inactive
- Potency [6]: inactive
- outcome [19]: inactive
- Potency [8]: 13 µM (active) and 18.4 µM (active)
